{"source": "PubChem BioAssay AID540256", "about": "(National Center for Advancing Translational Sciences (NCATS), 2011)", "note": "Among all 300,000 compounds or so, about 3,700 (1.2%) were called active. Roughly 20% stayed inconclusive and do not appear here. This is one part of a sample in which actives are shown more often than they occur. Values without a mark were called inactive. The call rests on the fitted dose curve; tested in HEK293 cells. On the % scale 0 is the no-effect control and ±100 the full control effect; potency means the concentration at half of the fitted maximal effect."}
{"assay": "qHTS for Inhibitors of binding or entry into cells for Lassa Virus; further: nearly all actives have a fitted effect of over 50% in size", "conditions": "Lassa virus pseudotype entry inhibition, cell reporter; series mostly up to 37.9 µM; activity change, negative = inhibition: at the top concentration"}
{"smiles": "Cc1noc(COc2ccccc2OCC(O)CNC(C)(C)C)n1", "note": "(stereo not drawn)", "activity change, negative = inhibition": "-8.37%"}
{"smiles": "CC(=O)Nc1ccc(NC(=O)COC(=O)C2CCC(C(C)(C)C)CC2)cc1", "note": "(stereo not drawn)", "activity change, negative = inhibition": "-19.8%"}
{"smiles": "CCc1ccc(C(CNc2nc(C(F)(F)F)nc3ccccc23)N(C)C)cc1", "note": "(stereo not drawn)", "Potency": "10 µM (active)"}
{"smiles": "O=C(COC(=O)c1ccc(O)cc1O)NC(=O)c1ccccc1", "activity change, negative = inhibition": "-1.32%"}
{"smiles": "CN1CCCC(OC(=O)COc2ccc(Br)cc2)C1", "note": "(stereo not drawn)", "activity change, negative = inhibition": "-3.81%"}
{"smiles": "Cc1nnc(SCC(=O)NCc2ccccc2)s1", "activity change, negative = inhibition": "-1.56%"}
{"smiles": "COc1ccc(OCCCC(=O)NCCc2ccccc2)cc1", "activity change, negative = inhibition": "-18.8%"}
{"smiles": "Cc1ccc(Nc2nnc(SCc3ccccc3)s2)cc1", "activity change, negative = inhibition": "4.02%"}
{"smiles": "Cc1ccc(C(=O)Nc2ccc(NC(=O)c3cccs3)cc2)c(C)c1", "activity change, negative = inhibition": "-6.7%"}
{"smiles": "O=C(Cc1ccc(Br)cc1)N1CCN(c2ccccn2)CC1", "activity change, negative = inhibition": "4.49%"}
{"smiles": "CSCCC(NS(=O)(=O)c1ccc(C)cc1)C(=O)N(C)CC(=O)Nc1ccccc1Br", "note": "(stereo not drawn)", "activity change, negative = inhibition": "-7.64%"}
{"smiles": "Cc1cccc(NS(=O)(=O)c2ccc(C(=O)NCC(C)(C)N3CCOCC3)cc2)c1C", "activity change, negative = inhibition": "-18.3%"}
{"smiles": "O=C(NNC(=O)c1ccc(-c2ccccc2)cc1)Nc1ccccc1", "activity change, negative = inhibition": "11.5% [at 46.1 µM]"}
{"smiles": "O=C(Nc1cc(S(=O)(=O)N2CCCCC2)ccc1Cl)C1COc2ccccc2O1", "note": "(stereo not drawn)", "activity change, negative = inhibition": "-24.8%"}
{"smiles": "c1ccc(-c2cc3c(NCC4COc5ccccc5O4)ncnc3s2)cc1", "note": "(stereo not drawn)", "Potency": "11.6 µM (active)"}
{"smiles": "CCc1ccc(NC(=O)CN2CCC(C(=O)c3ccc(OC)cc3)CC2)cc1", "activity change, negative = inhibition": "4.84% [at 46.1 µM]"}
{"smiles": "CCN(CC)S(=O)(=O)c1ccc(N(C)Cc2cccc(OC)c2OC)nc1", "activity change, negative = inhibition": "-66.7%"}
{"smiles": "Cc1noc(NS(=O)(=O)c2ccc(N/C=C/C(=O)c3ccccc3)cc2)c1C", "activity change, negative = inhibition": "1.23%"}
{"smiles": "CCCN(CCC)c1nc2c(C)cccn2c(=O)c1/C=C1/SC(=S)N(Cc2ccco2)C1=O", "activity change, negative = inhibition": "-2.89% [at 46.1 µM]"}
{"smiles": "O=C1/C(=C\\c2ccc(O)cc2)CCC1CNc1ccc(Cl)cc1", "note": "(stereo not drawn)", "activity change, negative = inhibition": "-15%"}
{"smiles": "O=C(Nc1ccccc1C(=O)O)c1cc(S(=O)(=O)N2CCCCC2)cs1", "activity change, negative = inhibition": "-14.1%"}
{"smiles": "Cc1ccc(-c2nn(-c3ccc(F)cc3)cc2C(=O)NCC(c2cccs2)N2CCOCC2)cc1", "note": "(stereo not drawn)", "activity change, negative = inhibition": "-4.1%"}
{"smiles": "Cc1cc([N+](=O)[O-])ccc1NS(=O)(=O)c1ccccc1", "activity change, negative = inhibition": "13.3% [at 46.1 µM]"}
{"smiles": "CC(C)(C)c1nnc2sc(SCC(O)=C(C#N)c3nc4ccccc4[nH]3)nn2c1=O", "activity change, negative = inhibition": "11.1% [at 46.1 µM]"}
{"smiles": "CSc1ncc(C(=O)Nc2ccc(C)cc2C)c(C)n1", "activity change, negative = inhibition": "4.12% [at 46.1 µM]"}
{"smiles": "CN1C(c2ccc(F)cc2)=CS/C1=C(/C#N)c1nnc2n1-c1ccccc1SC2", "activity change, negative = inhibition": "-0.937% [at 46.1 µM]"}
{"smiles": "Cn1cc([N+](=O)[O-])c(C(=O)Nc2cnn(Cc3ccc(F)cc3)c2)n1", "activity change, negative = inhibition": "-15%"}
{"smiles": "Cc1ccc(NC2CCCN(C(=O)CCc3cn[nH]c3)C2)cc1C", "note": "(stereo not drawn)", "activity change, negative = inhibition": "-7.91%"}
{"smiles": "COc1ccc(/C=N/NC(=O)c2cc(-c3cccc(C)c3)nc3ccccc23)cc1O", "Potency": "7.08 µM (active)"}
{"smiles": "Cc1ccc(NC(=S)N(CCN(C)C)Cc2cccs2)cc1C", "Potency": "6.31 µM (active)"}
{"smiles": "O=C(c1ccccc1)C(Cn1cncn1)C(Sc1ccccc1)c1ccccc1", "note": "(stereo not drawn)", "Potency": "22.4 µM (active)"}
{"smiles": "O=C(Nc1cccc(S(=O)(=O)N2CCCCC2)c1)c1ccc2c(c1)OCO2", "activity change, negative = inhibition": "-18.9%"}
{"smiles": "CCOC(=O)N1CCC(NC(=O)c2cnn(-c3cccc(C)c3)c2C2CCN(C(=O)OC(C)(C)C)CC2)CC1", "activity change, negative = inhibition": "8.41% [at 46.1 µM]"}
{"smiles": "Cc1cccc(C(=O)Nc2nnc(Cc3c[nH]c4ccccc34)s2)c1", "activity change, negative = inhibition": "0.566%"}
{"smiles": "CCCCC(CCC(=O)Nc1ccc(C(=O)OCC)cc1)C(=O)O", "note": "(stereo not drawn)", "activity change, negative = inhibition": "5.08%"}
{"smiles": "COc1ccc(C(=O)Nc2ccccc2C(=O)N/N=C/c2ccc(O)c(OC)c2)cc1", "Potency": "0.355 µM (active)"}
{"smiles": "CC(=O)NC1(c2ccc(F)cc2)CCN(C(=O)c2c(F)cccc2F)CC1", "activity change, negative = inhibition": "-8.6%"}
{"smiles": "O=C(Nc1ccc2nccnc2c1)c1ccco1", "activity change, negative = inhibition": "24.7%"}
{"smiles": "COc1ccc(Cc2nc3ccc(C(=O)NCC4CCOCC4)cc3o2)cc1OC", "activity change, negative = inhibition": "15.9%"}
{"smiles": "CC1CCCN(CC(=O)Nc2cc(Cl)ccc2Oc2ccccc2)C1", "note": "(stereo not drawn)", "activity change, negative = inhibition": "9.3% [at 46.1 µM]"}
{"smiles": "O=c1[nH]c2c(c(=O)n1-c1ccccc1)CCO2", "activity change, negative = inhibition": "-1.14%"}
{"smiles": "COc1cccc(N(C(=O)c2snc(C(N)=O)c2N)C(C(=O)NCC2CCCO2)c2c[nH]c3ccccc23)c1", "note": "(stereo not drawn)", "Potency": "5.62 µM (active)"}
{"smiles": "CC/C(=C\\c1ccc(Cl)cc1)c1ccncc1", "activity change, negative = inhibition": "2.57% [at 46.1 µM]"}
{"smiles": "Cc1cc(C(=O)CCl)c(C)n1CC1COc2ccccc2O1", "note": "(stereo not drawn)", "activity change, negative = inhibition": "-4.21%"}
{"smiles": "CC(C)(CNC(=O)c1ccc(Cl)c(S(=O)(=O)N2CCc3ccccc3C2)c1)N1CCOCC1", "Potency": "11.2 µM (active)"}
{"smiles": "O=C(Nc1ccccc1Cl)c1ccc2nsnc2c1", "activity change, negative = inhibition": "1.68%"}
{"smiles": "CCc1ccc(/C=N/NC(=O)c2ccc(OC3CCCC3)cc2)s1", "Potency": "2 µM (active)"}
{"smiles": "CC(C)CN1CC(C)C(=O)N(c2ccccc2)C1=S", "note": "(stereo not drawn)", "activity change, negative = inhibition": "16.6% [at 46.1 µM]"}
{"smiles": "COc1ccccc1NS(=O)(=O)c1ccc(C(=O)N2CCN(c3ccccc3O)CC2)cc1", "activity change, negative = inhibition": "-21.8%"}
{"smiles": "COC(=O)c1ccc(OC(=O)c2cnccn2)cc1", "activity change, negative = inhibition": "-6.27% [at 46.1 µM]"}
{"smiles": "Cc1ccc(N(C(=O)c2sc(C)nc2C)C(C(=O)NC(C)(C)C)c2ccncc2)cc1", "note": "(stereo not drawn)", "activity change, negative = inhibition": "-13.5%"}
{"smiles": "CCOc1ccccc1CNC(=O)c1cnc2c(-c3ccc(OCC)c(OCC)c3)c(C)nn2c1C", "activity change, negative = inhibition": "-2.1% [at 46.1 µM]"}
{"smiles": "O=[N+]([O-])c1cc(S(=O)(=O)Nc2cccc(Cl)c2)ccc1N=Nc1c(O)[nH]c2ccccc12", "Potency": "11.2 µM (active)"}
